Bioassay records: PubChem, several laboratories
Sampled rows, rich in hits. Any-hit rate of the full collection: about 2.2%.
TWEAK Fn14 block: blocks TWEAK-Fn14 interaction in a reporter cell assay; TWEAK-stimulated Fn14 reporter cells, luciferase luminescence, 8 h; inhibition, % at 10 µM; actives 2% (n = 360,000); AID 1159606; in the data active = inhibition above about 50%
TROY NFkB inh: inhibitors of TROY-dependent NF-kB signaling; actives 0.98% (n = 360,000); Q293 LMP1-TROYcd NF-kB luciferase reporter, 4 h; inhibition, % at 10 µM;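 active = compounds whose plate-normalised and pattern-corrected inhibition of the luciferase reporter signal at the single screening dose is 50% or more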
LGR2 inh: Drosophila LGR2 receptor signaling inhibition; HEK293 LGR2, CRE-luciferase, bursicon-stimulated, 4 h; inhibition, % at 9.99 µM; actives 0.35% (n = 380,000);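 active = drop in luminescence signal, shown as inhibition above about 50% in the replicate tests, limit read from the data, passing the limit was not always enough; inconclusive = probably only some replicates passing the limit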;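 note: agonist challenge used bursicon conditioned medium at about half maximal strength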
HSP90 refold inh: blocks HSP90-mediated luciferase refolding in reticulocyte lysate | Rabbit reticulocyte lysate, luciferase refolding luminescence, 3 h | inhibition, % at 5.6 µM | actives 0.91% (n = 290,000) | AID 1789;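 active = inhibition above the screen-wide mean plus 3 SD, computed separately per campaign, cut at about 16% in these data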;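 note: inhibitors lower the luminescence because luciferase stays unfolded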
HSP90 confirm: HSP90 inhibition, confirmation assay; actives 64% (n = 2,300); inhibition, % at 5.9 µM; shares compounds with HSP90 refold inh; rabbit reticulocyte lysate, luciferase refolding luminescence, 3 h; in the data active = inhibition above about 18%
FLuc counter: counter-screen for HSP90 inhibitors: inhibitors of firefly luciferase; shares compounds with HSP90 refold inh; purified native firefly luciferase, luminescence; inhibition, % at 5.9 µM; actives 48% (n = 2,300);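 active = inhibition above the mean inhibition of all tested sample wells plus 3 SD, cut at about 10% in these data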
Target sequence (P08659 whole entry, looked up): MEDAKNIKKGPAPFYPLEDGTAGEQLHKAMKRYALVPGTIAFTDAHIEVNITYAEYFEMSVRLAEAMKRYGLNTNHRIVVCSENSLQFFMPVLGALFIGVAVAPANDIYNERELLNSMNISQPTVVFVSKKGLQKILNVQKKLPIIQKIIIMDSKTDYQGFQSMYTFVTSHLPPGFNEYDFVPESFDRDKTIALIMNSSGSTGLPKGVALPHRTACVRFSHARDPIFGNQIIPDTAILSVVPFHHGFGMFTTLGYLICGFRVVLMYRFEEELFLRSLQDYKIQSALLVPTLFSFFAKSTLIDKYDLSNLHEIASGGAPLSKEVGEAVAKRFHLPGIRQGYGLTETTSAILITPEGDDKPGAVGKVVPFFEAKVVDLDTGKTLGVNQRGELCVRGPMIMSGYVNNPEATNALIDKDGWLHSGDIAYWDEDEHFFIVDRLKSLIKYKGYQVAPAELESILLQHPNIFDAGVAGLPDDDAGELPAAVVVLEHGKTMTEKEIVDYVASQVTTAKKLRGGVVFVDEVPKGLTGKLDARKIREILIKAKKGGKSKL
Of the large screens only hits and unclear results are named; the others gave an inactive call (follow-up assays come after a bar, where shown).

Cc1ccc(NC(=O)N2CCc3ccccc32)cc1C	HSP90 refold inh 18 | HSP90 confirm 37 | FLuc counter 17
Cc1cc(C(=O)CSc2nc3ccccc3o2)c(C)n1CC1CCCO1 (stereo not given)	HSP90 refold inh 35.0 (no result: LGR2 inh) | HSP90 confirm 42.0 | FLuc counter 46.1
COc1ccc(-c2cn3cc(C(=O)NN)ccc3n2)cc1	HSP90 refold inh 43.3 | HSP90 confirm 24.1 | FLuc counter inactive
COC(=O)c1ccc(-c2nc(CN3CCCN(C(=O)c4ccco4)CC3)c(C)o2)cc1	HSP90 refold inh 25 | HSP90 confirm inactive | FLuc counter inactive
COc1ccc2ccc3c(c2c1)N=CC1(O3)N(C)c2ccccc2C1(C)C (stereo not given)	none (no result: LGR2 inh)
C#CCN(C[C@@H]1[C@@H](OC(=O)NC2CC2)[C@@H](OC(=O)NC2CC2)CN(C(=O)OC(C)C)N1C(=O)OC(C)C)S(=O)(=O)c1ccc(C)cc1	none (no result: HSP90 refold inh)
CCCSc1nc(SCC(=O)NCc2ccccc2)c2c3c(sc2n1)COC(C)(CC)C3 (stereo not given)	HSP90 refold inh 28 (no result: LGR2 inh) | HSP90 confirm inactive | FLuc counter inactive
CC(O)CNc1ncnc2nc[nH]c12 (stereo not given)	none (no result: LGR2 inh)
Cc1noc(C)c1NC(=O)Nc1ccc2c(c1)C(=O)N([C@@H](C)CO)C[C@H](C)[C@@H](CN(C)C(=O)Nc1cccc3ccccc13)OCCCC[C@H](C)O2	none (no result: TWEAK Fn14 block, TROY NFkB inh, HSP90 refold inh)
O=c1oc(Nc2cccc(F)c2)nc2ccccc12	HSP90 refold inh 17.5 (no result: LGR2 inh) | HSP90 confirm inactive | FLuc counter inactive
CCC(=O)N1CC(=O)N2[C@H](CO)[C@H](c3ccc(-c4ccccc4C)cc3)[C@@H]2C1	none (no result: TWEAK Fn14 block, TROY NFkB inh, HSP90 refold inh)
Cc1c(N2C(=O)/C(=C\c3ccccc3O)SC2=S)c(=O)n(-c2ccccc2)n1C	none
O=C1COc2ccc3ccccc3c21	HSP90 refold inh 24.9 | HSP90 confirm inactive | FLuc counter inactive
CCCN1C[C@H](C)[C@H](OC)CN(C)C(=O)c2cc(NC(=O)c3ccno3)ccc2OC[C@H]1C	none (no result: TWEAK Fn14 block, TROY NFkB inh, HSP90 refold inh)
Cc1ccc(NC(=O)c2ccc3ncsc3c2)cc1S(=O)(=O)N(C)C	HSP90 refold inh 19 (no result: TWEAK Fn14 block, TROY NFkB inh) | HSP90 confirm 24 | FLuc counter 20
COc1cccc(NC(=O)N[C@H]2C=C[C@H](CC(=O)N3CCCCC3)O[C@H]2CO)c1	none (no result: TWEAK Fn14 block, TROY NFkB inh, HSP90 refold inh)
CCN1/C(=C/c2ccc3ccccc3[n+]2CCCS(=O)(=O)[O-])C=Cc2cc(C)ccc21	none
O=C(NCc1ccco1)c1ccccc1Br	HSP90 refold inh 19 (no result: LGR2 inh) | HSP90 confirm inactive | FLuc counter inactive
Cc1c(C(=O)NCC2COc3ccccc3O2)oc2ccc(S(=O)(=O)N3CC(C)CC(C)C3)cc12 (stereo not given)	none
C[C@@H]1CN([C@@H](C)CO)C(=O)c2cc(NS(C)(=O)=O)ccc2O[C@@H](C)CCCCO[C@@H]1CN(C)S(=O)(=O)c1ccccc1	none (no result: TWEAK Fn14 block, TROY NFkB inh, HSP90 refold inh)
O=C(C[C@H]1CC[C@@H]2[C@H](COC[C@H](O)CN2Cc2cc(F)cc(F)c2)O1)NC1CCC1	none (no result: TWEAK Fn14 block, TROY NFkB inh, HSP90 refold inh)
COc1ccccc1C(=O)NNC(=O)c1ccc2ccccc2c1	HSP90 refold inh 18 | HSP90 confirm inactive | FLuc counter inactive
COc1ccccc1CCn1cnc(-c2ccc(F)cc2)c1CC(C)C	none (no result: TWEAK Fn14 block, TROY NFkB inh, HSP90 refold inh)
O=C(N/N=C/c1cc(O)ccc1Br)c1cccnc1	HSP90 refold inh 37 | HSP90 confirm inactive | FLuc counter inactive
COc1ccc(S(=O)(=O)Nc2ccc3c(c2)C(=O)N([C@@H](C)CO)C[C@@H](C)[C@@H](CN(C)S(C)(=O)=O)OCCCC[C@@H](C)O3)cc1	none (no result: TWEAK Fn14 block, TROY NFkB inh, HSP90 refold inh)
CCC(CC)C(=O)N1CCCC(c2nc(-c3cccs3)no2)C1 (stereo not given)	none (no result: LGR2 inh)
O=C(Cc1nc2ccccc2[nH]1)c1cccc([N+](=O)[O-])c1	LGR2 inh inconclusive, HSP90 refold inh 20 | HSP90 confirm 27 | FLuc counter inactive
COC(=O)c1ccccc1OCCCOc1ccc(C)cc1OC	HSP90 refold inh 94.4 (no result: TWEAK Fn14 block, TROY NFkB inh, LGR2 inh) | HSP90 confirm 100.1 | FLuc counter inactive
COc1ccccc1NC(=O)N1[C@@H]2CNC[C@H]1[C@@H]2c1ccc(-c2ccc(C#N)cc2)cc1	none (no result: TWEAK Fn14 block, TROY NFkB inh, HSP90 refold inh)
O=C(CNS(=O)(=O)c1ccccc1)OCC(=O)c1ccccc1Cl	HSP90 refold inh 21.6 | HSP90 confirm inactive | FLuc counter inactive
CN(C)CCCNC(=O)C[C@@H]1C=C[C@H](NS(=O)(=O)c2ccc(F)cc2)[C@@H](CO)O1	none (no result: TWEAK Fn14 block, TROY NFkB inh, HSP90 refold inh)
COc1ccc(OC(C)C(=O)Nc2cccc(OC)c2)cc1 (stereo not given)	HSP90 refold inh 17 (no result: LGR2 inh) | HSP90 confirm inactive | FLuc counter inactive
O=C1/C(=C\c2ccc(O)c(O)c2)C(c2ccccc2)=NN1c1ccccc1	none
c1nc(NCc2ccc3c(c2)OCO3)c2cc(-c3ccoc3)ccc2n1	TWEAK Fn14 block 83, LGR2 inh inconclusive (no result: HSP90 refold inh)
Cc1cc(C(=O)CSc2nnc(-c3cccs3)n2Cc2ccccc2)c(C)n1C	none (no result: LGR2 inh)
COc1cc(C(=O)Nc2cccc(C)n2)ccc1OCC(=O)N1CCOCC1	none (no result: HSP90 refold inh)
Cc1cc(C(=O)COC(=O)c2ccc3c(c2)OCO3)c(C)n1CC1CCCO1 (stereo not given)	TWEAK Fn14 block 58.3, TROY NFkB inh 76.6, HSP90 refold inh 28.9 | HSP90 confirm 48.9 | FLuc counter 53.8
CC(C)(C)C(=O)Nc1ccc(-c2cn3ccsc3n2)cc1	TWEAK Fn14 block 74, HSP90 refold inh 29 (no result: LGR2 inh) | HSP90 confirm 49 | FLuc counter 33
O=C(N[C@@H]1CC[C@@H](CCNS(=O)(=O)c2ccc(F)cc2)O[C@H]1CO)c1cnccn1	none (no result: TWEAK Fn14 block, TROY NFkB inh, HSP90 refold inh)
CC(C)CC#Cc1ccc2c(c1)O[C@@H](CN(C)Cc1ccccn1)[C@H](C)CN([C@@H](C)CO)S2(=O)=O	none (no result: TWEAK Fn14 block, TROY NFkB inh, HSP90 refold inh)
COc1ccccc1CNC(=O)C[C@H]1CC[C@@H]2[C@H](COC[C@H](O)CN2C(=O)Nc2ccc(C(F)(F)F)cc2)O1	none (no result: TWEAK Fn14 block, TROY NFkB inh, HSP90 refold inh)
CNC[C@H]1Oc2c(NS(=O)(=O)c3ccc(C)cc3)cccc2C(=O)N([C@H](C)CO)C[C@H]1C	none (no result: TWEAK Fn14 block, TROY NFkB inh, HSP90 refold inh)
N#CC(Cc1cccc(CC(C#N)(c2ccccc2)c2ccccc2)c1)(c1ccccc1)c1ccccc1	HSP90 refold inh 40 | HSP90 confirm inactive | FLuc counter inactive
COc1cccc(/C=N/NC(=O)c2[nH]c(C)c(C(=O)N/N=C/c3cccc(OC)c3O)c2C)c1O	HSP90 refold inh 32.0 (no result: LGR2 inh) | HSP90 confirm inactive | FLuc counter inactive
C[C@@H]1CN([C@@H](C)CO)C(=O)c2cc(C3=CCCCC3)cnc2O[C@@H]1CN(C)Cc1ccncc1	none (no result: TWEAK Fn14 block, TROY NFkB inh, HSP90 refold inh)
Cc1ccc(C(=O)O)cc1-n1c(C)cc(C=O)c1C	none
O=C(O)c1ccc(/C=C/C(=O)c2ccc3c(c2)OCCCO3)cc1	HSP90 refold inh 51 | HSP90 confirm 65 | FLuc counter inactive
COc1cccc(C(=O)Nc2ccc3ccccc3c2)c1	TWEAK Fn14 block 63, LGR2 inh inconclusive, HSP90 refold inh 18 | HSP90 confirm 46 | FLuc counter 37
CC(C)c1ccccc1-n1c(SCC(=O)N2CCc3ccccc3C2)nc2ccccc2c1=O	TROY NFkB inh 54
O=C(NCCc1ccccc1)C(c1cccs1)N(C(=O)c1csnn1)C1CC1 (stereo not given)	none (no result: LGR2 inh)
O=C(Nc1ccc(S(=O)(=O)N2CCOCC2)cc1)c1cc(-c2cc(Cl)ccc2O)n[nH]1	TWEAK Fn14 block 91, TROY NFkB inh 69, LGR2 inh inconclusive
